Data reported in PubChem BioAssay AID720513 (Broad Institute, 2013).
The whole screen tested about 2,100 compounds, of which about 480 (23%) were called active. Inconclusive results (about 5%) are left out.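 How the source made its calls: active means fitted curve reaches 40% activation at or below the top valid concentration, in every replicate test; inconclusive means replicate tests disagree on the call; inactive means the rest, including activity in the opposite direction.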 Only a sample is shown. Results with a measured potency or affinity are listed apart.

test: PGC1a acetylation increase, cellular AlphaLISA – cell-based, cherry-picked samples, set 6, dose response (AID 720513); conditions: U2OS PGC1a acetylation AlphaLISA, overnight, 0 = neutral, -100 = inhibitor control; series mostly up to 19.5 µM;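 further: cells made to overexpress flag tagged PGC1a plus GCN5 acetyltransferase by viral infection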

| SMILES | outcome |
| --- | --- |
| Clc1ccc2nc(COc3ccccc3)[nH]c2c1 | inactive |
| C[C@@H]1CN([C@H](C)CO)C(=O)c2cc(NC(=O)CCCCCC(=O)Nc3ccccc3N)ccc2O[C@H]1CN(C)S(=O)(=O)c1ccc(Cl)cc1 | inactive |
| C[C@H](CO)N1C[C@H](C)[C@@H](CN(C)Cc2ccc(C(F)(F)F)cc2)OCc2cnnn2CCCC1=O | inactive |
| COc1ccc(C(NC(=O)c2c(F)c(F)c(F)c(F)c2F)c2ccccc2)cc1 (stereo not drawn) | inactive |
| CO[C@@H]1CN(C)C(=O)c2ccc(NS(C)(=O)=O)cc2OC[C@@H](C)N(Cc2nccs2)C[C@@H]1C | inactive |
| O=C(C[C@@H]1C[C@@H]2c3cc(NC(=O)C4CCC4)ccc3O[C@@H]2[C@@H](CO)O1)NCc1ccc(-c2ccccc2)cc1 | inactive |
| CC1=C(Cl)C2=NS(=O)(=O)CCN2C=C1Cl | inactive |
| O=C(c1ccc(Cl)cc1)C(Cn1cncn1)C(Sc1ccccc1)c1ccccc1 (stereo not drawn) | inactive |
| CCCNC(=O)N(C)C[C@H]1Oc2cc(C#CCC(C)C)ccc2S(=O)(=O)N([C@@H](C)CO)C[C@H]1C | inactive |
| COc1cc(CCC(=O)Nc2cc(C)cc(C)c2)cc(OC)c1OC | inactive |
| Cc1ccc(S(=O)(=O)N(CC2CO2)c2ccccc2[N+](=O)[O-])cc1 (stereo not drawn) | inactive |
| O=S(=O)(O)c1nc2ccccc2n1Cc1ccc(Cl)cc1 | inactive |
| CC(C)c1ccccc1NC(=O)Cn1c(-c2ccccc2Cl)nc2ccccc21 | inactive |
| O=S(=O)(c1ccc(N2CCC(c3ccc(Cl)cc3)=N2)cc1)N(CCO)CCO | inactive |
| COc1cccc(N2C(=NC(=O)c3ccccc3)SC3CS(=O)(=O)CC32)c1 (stereo not drawn) | inactive |
| CCOC(=O)c1ccc2[nH]c(C)c(CN3CCN(C)CC3)c(=O)c2c1 | inactive |
| CC(Sc1nnc(N)s1)C(=O)Nc1ccc2c(c1)OCO2 (stereo not drawn) | inactive |
| CCCN(C)C[C@H]1Oc2cc(C#Cc3ccc(OC)cc3)ccc2S(=O)(=O)N([C@@H](C)CO)C[C@H]1C | inactive |
| C[C@H](CO)N1C[C@H](C)[C@H](CN(C)C(=O)C2CCCCC2)Oc2cc(-c3ccccc3)ccc2S1(=O)=O | inactive |
| Cc1cc(N)c2cc(NC(=O)/C=C/c3ccccc3Cl)ccc2n1 | inactive |
| COc1ccc(-c2cn[nH]c2-c2ccc(O)cc2O)cc1 | inactive |
| O=C(CCCc1cccs1)NCCc1c[nH]c2ccccc12 | inactive |
| O=C(CN1C(=O)C2C3CC(C(Br)C3Br)C2C1=O)OCC(=O)c1cccc([N+](=O)[O-])c1 (stereo not drawn) | inactive |
| CC1=C(C(=O)OC(C)(C)C)C(c2ccc3ccccc3c2)NC(=O)N1C (stereo not drawn) | inactive |

| SMILES | outcome |
| --- | --- |
| O=C(O)Cn1cc(C(=O)C(F)(F)F)c2ccccc21 | inactive |
| O=C(Cn1cc(C(=O)c2cccs2)c2ccccc21)NCC1CCCO1 (stereo not drawn) | inactive |
| Cc1ccc(C(=O)Nc2nc(=O)n(C(=O)CC(C)C)s2)cc1 | inactive |
| CN(C)c1ccc(/C=N/N(CCC#N)C2=NS(=O)(=O)c3ccccc32)cc1 | inactive |
| O=C(COc1ccccc1Cl)Nc1ccc(Cl)cn1 | inactive |
| COc1ccccc1C(=O)N1C(CC(=O)Nc2cc(Cl)ccc2C)C(=O)NC2CCCCC21 (stereo not drawn) | inactive |
| Cc1ccc(Sc2ncnc3onc(C)c23)c(C)c1 | inactive |
| Cc1ccccc1CS(=O)(=O)c1nnc([C@H](CC(C)C)NC(=O)OC(C)(C)C)o1 | inactive |
| Cc1ccc(CN2CC(C(=O)N3CCN(S(=O)(=O)c4cccc(F)c4)CC3)CC2=O)cc1 (stereo not drawn) | inactive |
| COc1ccc(S(=O)(=O)N2CCC(C(=O)N3CCC(C(N)=O)CC3)CC2)cc1Cl | inactive |
| CC(C)CC#Cc1ccc2c(c1)O[C@H](CN(C)C(=O)Cc1ccccc1)[C@H](C)CN([C@H](C)CO)S2(=O)=O | inactive |
| COCCn1c(C)c(C)c2c(NCCc3ccccc3)ncnc21 | inactive |
| O=CNCCc1nc2ccccc2n1CCc1ccccc1 | inactive |
| CN1CCN(C2=C(Cl)C(=O)N(CCc3ccccc3)C2=O)CC1 | inactive |
| Cc1ccc(-c2ccc(C3[C@@H]4CN(C(=O)Nc5ccc(C(F)(F)F)cc5)C[C@H]3N4)cc2)cc1 (stereo partly drawn) | inactive |
| COCCNC(=O)CSc1nc2c(n1-c1ccccc1)CCCC2 | inactive |
| C[C@@H]1CN([C@H](C)CO)C(=O)c2cccc(NC(=O)C3CCCCC3)c2O[C@@H]1CN(C)CC1CCCCC1 | inactive |
| CCOC(=O)c1ccc(-c2c(-c3cc(OC)c(OC)c(OC)c3)noc2C)cc1F | inactive |
| O=C(C[C@@H]1C=C[C@@H](NC(=O)Nc2ccc(F)cc2)[C@@H](CO)O1)NCCN1CCCC1 | inactive |
| CC(C)c1nc2sc3c(NCc4ccco4)ncnc3c2c2c1COC(C)(C)C2 | inactive |
| COc1cccc(-n2c(Cc3cc(=O)[nH]c(=O)[nH]3)nnc2SCc2cccc(C(F)(F)F)c2)c1 | inactive |
| O=C(Nc1ccc(F)cc1)c1sc2cc(C(F)(F)F)cnc2c1-c1cccs1 | inactive |
| Cc1cccc(-c2ccc(C3[C@@H]4CN(C(=O)Nc5ccc(C(F)(F)F)cc5)C[C@H]3N4)cc2)c1 (stereo partly drawn) | inactive |
| COc1ccc(N(Cc2cc3cc(OC)ccc3[nH]c2=O)S(C)(=O)=O)cc1 | inactive |

| SMILES | outcome |
| --- | --- |
| COc1ccc(Oc2c(Cl)cnn(-c3ccccc3)c2=O)cc1 | inactive |
| O=C(Nc1ccccc1)Nc1cc(Cl)cc(Cl)c1 | inactive |
| C[C@H](CO)N1C[C@H](C)[C@@H](CN(C)C(=O)Nc2ccc(F)cc2)Oc2ncc(C#CC3CC3)cc2C1=O | inactive |
| O=C(c1ccco1)N1CCN(c2ncnc3scc(-c4cccs4)c23)CC1 | inactive |
| COc1ccc(C2CC(c3cccs3)=NN2c2nc(C)c(C(C)=O)s2)cc1OC (stereo not drawn) | inactive |
| CCOC(=O)C1CCN(C(=O)CSc2ccc(Br)cc2)CC1 | inactive |
| COc1ccccc1Oc1ccc2c(c1)C(=O)N(c1ccc(C)cc1)C2=O | inactive |
| O=C(O)c1cc(N2CCCCC2)ccn1 | inactive |
| N#Cc1sc2nccc(Nc3ccccc3)c2c1N | inactive |
| c1ccc(N2CCN(C3CC4CCC3C4)CC2)cc1 (stereo not drawn) | inactive |
| COc1ccc(C(=O)Nc2ccc(S(=O)(=O)Nc3cc(C)nc(C)n3)cc2)cc1 | inactive |
| Cc1ccc(OC[C@H](O)[C@H](C)NC(C)C)c2c1CCC2 | inactive |
| CN(C)c1ccc(Sc2ccc3nc(N)nc(N)c3c2)cc1 | inactive |
| O=C(Nc1cccc(F)c1)N1CC(=O)N2[C@@H](CO)[C@@H](c3ccc(C#Cc4cccnc4)cc3)[C@@H]2C1 | inactive |
| CCCCCSc1nnc(C)c(=O)[nH]1 | inactive |
| O=C(CC1CC1)N[C@H]1CC[C@@H](CCNS(=O)(=O)c2ccc(Cl)cc2)O[C@@H]1CO | inactive |
| CCOC(=O)c1c(-c2ccco2)csc1NC(=O)COC(=O)c1cnccn1 | inactive |
| CCOC(=O)NC(=O)CSc1nnnn1-c1ccc(C)cc1 | inactive |
| O=C(C[C@H]1CC[C@H](NC(=O)C2CCC2)[C@@H](CO)O1)NCC1CC1 | inactive |
| Cc1ccccc1-c1ccc(C2[C@@H]3CN(C(=O)Nc4cccc(F)c4)C[C@H]2N3)cc1 (stereo partly drawn) | inactive |
| O=C(Nc1ccc(F)cc1)N1CCCCN2[C@H](CO)[C@@H](c3ccc(C#Cc4ccccc4)cc3)[C@H]2C1 | inactive |
| COCCN(C(=O)CSc1nn(-c2ccc(F)cc2)c(=S)s1)c1c(N)n(CC(C)C)c(=O)[nH]c1=O | inactive |
| COc1ccccc1CNS(=O)(=O)c1cc(C)ccc1OC | inactive |
| C[C@@H]1CN([C@@H](C)CO)C(=O)CCCn2nncc2CO[C@H]1CN(C)Cc1ccc(O)cc1 | inactive |

| SMILES | outcome |
| --- | --- |
| CCOc1ccc(N(CC(=O)Nc2ccccc2OC)S(=O)(=O)c2ccccc2)cc1 | inactive |
| C[C@@H]1CCCCO[C@H](CN(C)Cc2ccc3c(c2)OCO3)[C@@H](C)CN([C@@H](C)CO)C(=O)c2cc(NC(=O)Nc3ccc(C(F)(F)F)cc3)ccc2O1 | inactive |
| CC(=O)c1cccc(-c2ccnc3c2CC(C(=O)NCC2CC2)O3)c1 (stereo not drawn) | inactive |
| O=C(CSc1nnc(-c2ccncc2)n1-c1ccc(Cl)cc1)NCc1cccs1 | inactive |
| CC(=O)c1cccc(-c2ccnc3c2CC(C(=O)Nc2ccc4c(c2)OCO4)O3)c1 (stereo not drawn) | inactive |
| O=C(NCc1ccccc1)C1Cc2c(-c3ccc4c(c3)OCO4)ccnc2O1 (stereo not drawn) | inactive |
| COc1ccc(-c2[nH]ncc2-c2ccc3c(c2)OCCO3)c(O)c1 | inactive |
| Cn1nc(C(=O)N2CCCCC2)c2c1-c1ccccc1S(=O)(=O)C2 | inactive |
| Cc1cc(-c2c(C)[nH]n(-c3ccc(Cl)cc3)c2=O)n(-c2ccccc2)n1 | inactive |
| CC(C)(C)c1ccc(-n2nc(C#N)c(Cl)cc2=O)cc1 | inactive |
| COc1ccc(CN(C)C[C@@H]2OCCCC[C@@H](C)Oc3ccc(NS(C)(=O)=O)cc3C(=O)N([C@H](C)CO)C[C@@H]2C)cc1 | inactive |
| CC(C)(C)NS(=O)(=O)c1ccc(-c2csnn2)s1 | inactive |
| CC(C)CC#Cc1ccc2c(c1)O[C@H](CN(C)C)[C@@H](C)CN([C@H](C)CO)S2(=O)=O | inactive |
| CCC1(CC)Cc2ccccc2-c2nc(CN(C)C)[nH]c(=O)c21 | inactive |
| CC(=O)c1ccc(N2CCN(S(=O)(=O)c3csc(C(N)=O)c3)CC2)cc1 | inactive |
| COc1cc(C(C)=O)ccc1OCC(O)CN1CCN(c2ccc(C)c(C)c2)CC1 (stereo not drawn) | inactive |
| C[C@@H]1CN([C@H](C)CO)C(=O)c2cc(-c3ccccc3)cnc2O[C@@H]1CN(C)C(=O)Cc1ccccc1 | inactive |
| COc1ccc(-c2cnc3c(c2)C(=O)N([C@H](C)CO)C[C@H](C)[C@@H](CN(C)C(=O)C2CC2)O3)cc1 | inactive |
| COc1ccc(CN(C)C[C@H]2Oc3ccc(NC(=O)Cc4cn(C)c5ccccc45)cc3CC(=O)N([C@@H](C)CO)C[C@@H]2C)cc1 | inactive |
| C[C@@H]1CN([C@H](C)CO)C(=O)CCCn2cc(nn2)CO[C@@H]1CN(C)C(=O)OCc1ccccc1 | inactive |
| COc1ccc(-c2cnc3c(c2)C(=O)N([C@H](C)CO)C[C@H](C)[C@@H](CN(C)C(=O)C2CCC2)O3)cc1 | inactive |
